A selection: hits, their analogues and other compounds. The true share with any hit is near 10%.
ALDH1A1 block – qHTS Assay for Inhibitors of Aldehyde Dehydrogenase 1 (ALDH1A1) | Aldehyde dehydrogenase 1A1 (Homo sapiens), P00352 | Purified ALDH1A1, NADH fluorescence, propionaldehyde substrate | Potency, µM (doses to about 75.3 µM), inactives show at the top dose activity, negative = inhibition, usual class: inhibitors | 220,000 tested, 7.3% active | AID 1030, 2008;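 also: potency is read from the fitted curve at half-maximal effect; plate controls were no enzyme wells and a reference inhibitor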
Target sequence (P00352 whole entry, looked up): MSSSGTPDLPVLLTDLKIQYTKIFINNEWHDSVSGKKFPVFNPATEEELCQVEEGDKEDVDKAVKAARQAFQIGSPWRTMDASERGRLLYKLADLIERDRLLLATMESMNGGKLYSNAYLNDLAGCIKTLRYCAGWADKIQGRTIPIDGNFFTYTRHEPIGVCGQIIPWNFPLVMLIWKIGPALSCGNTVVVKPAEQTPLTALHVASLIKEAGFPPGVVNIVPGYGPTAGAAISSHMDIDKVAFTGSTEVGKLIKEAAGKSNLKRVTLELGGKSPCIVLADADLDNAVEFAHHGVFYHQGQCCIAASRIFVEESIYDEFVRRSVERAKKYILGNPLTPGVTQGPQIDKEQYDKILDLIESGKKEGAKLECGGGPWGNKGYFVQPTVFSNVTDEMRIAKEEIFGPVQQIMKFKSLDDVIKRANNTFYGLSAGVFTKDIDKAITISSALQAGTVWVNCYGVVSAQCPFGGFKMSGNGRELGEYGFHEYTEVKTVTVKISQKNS
LMNA splice mod – qHTS Assay for Modulators of Lamin A Splicing; AID 1487, 2009; 200,000 tested, 0.01% active; Potency, µM (highest dose often 46.1 µM), for inactives: top-dose ratio change, negative = inhibition, actives largely listed as inhibitors; HeLa LMNA splicing GFP/RFP minigene ratio, 48 h; active = well fitted inhibition curve with a large enough effect in the signal ratio, with a control signal flat, not every such curve was filed as active; inconclusive = small, poorly fitted or top-dose-only effect, or effect the other way, or a change in a side signal; the % refers to the signal ratio; also: potency is read from the fitted curve at half-maximal effect
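Read-out is the ratio of GFP to DsRed2 object intensity, acquired by 488 nm laser-scanning cytometry on HeLa lamin A-EGFP minigene reporter cells. Compound incubation 48 hrs at 37 °C in Opti-MEM with 2% FBS; DMSO 0.5% final.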
HPGD block – qHTS Assay for Inhibitors of HPGD (15-Hydroxyprostaglandin Dehydrogenase); 15-hydroxyprostaglandin dehydrogenase [NAD(+)] (Homo sapiens), P15428; purified HPGD, NADH fluorescence kinetic, PGE2 substrate; Potency, µM, inactives show at the top dose activity change, negative = inhibition, hits mostly inhibitors; 150,000 tested, 4.3% active; also: potency is read from the fitted curve at half-maximal effect
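NADH formation kinetics: reaction with 30 uM PGE2 and 1 mM NAD+ (final), 20 nM enzyme, Tris-HCl pH 8 with Tween 20, after 15 min compound preincubation at room temperature. Fluorescence change, last versus first of five reads.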
PNC inhibitor – High Content Assay for Compounds that inhibit the Assembly of the Perinucleolar Compartment; 140,000 tested, 3.1% active; PC3M PTB-GFP, PNC prevalence imaging, 16 h; hits give low values; activity change (PNC), negative = inhibition, % at 10 µM; AID 2417, 2010;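 active = readout at or below -70, meaning at least 70% loss of cells showing the perinucleolar compartment, a nuclear body marking cancer cells; inconclusive = readout between -30 and a set limit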;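 also: plate controls were DMSO wells for no effect and camptothecin positive control wells for full effect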
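PC3M cells stably expressing PTB-GFP, 750–1000 cells/well, treated 16 h at 37 °C with compound (23 nl of library stock), in duplicate. After paraformaldehyde fixation and Hoechst stain, imaged at 20x; PNC prevalence scored by image analysis.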
ALOX12 inhib – qHTS Assay for Inhibitors of 12-hLO (12-human lipoxygenase) | purified 12-hLO, xylenol orange hydroperoxide absorbance | Potency, µM (titrated, usually from 57.1 µM), for inactives: at the highest dose activity change, negative = inhibition, hits mostly inhibitors | 150,000 tested, 0.12% active; active = well fitted inhibition curve with a large enough effect; inconclusive = small, poorly fitted or top-dose-only effect; also: potency is read from the fitted curve at half-maximal effect; nearly all actives have a fitted effect of over 55% in size
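150 nM 12hLO, 25 mM Hepes pH 7.0 + 0.01% Triton X-100; cpd preinc 15 min RT; 40 uM arachidonic acid, 30 min RT; Fe-XO 30 min; A573/A405 ratio as read-out.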
* hit, by the source's call; u = inconclusive; x = not tested or not shown; [ ] = dose if it differs, or a comment. Unless noted, calls follow the shape of the dose curve; as a rule, active = well fitted inhibition curve with a large enough effect (not every such curve was filed as active); inconclusive = small, poorly fitted or top-dose-only effect, or another doubt; inactive = no such curve, though single readings can be large or run the other way. Unless noted, % is scaled to controls: 0 for no effect and ±100 for the full control effect.

SMILES	ALDH1A1 block	LMNA splice mod	HPGD block	PNC inhibitor	ALOX12 inhib
CN(C)c1ccc(S(=O)(=O)c2ccc(Cl)cc2)cc1	u	-2%	u	-6	-5%
O=C1CCCC=C1[C@@H](O)CCOCc1ccccc1	-6%[13.5 µM]	x	x	x	x
CCN(CC)c1ccc(O)c(C=Nc2ccc(C)c(C)c2)c1	u	-20%[46 µM]	x	x	x
CCOC(=O)N1CCN(c2ccc(C(C)=O)cc2F)CC1	-2%	-21%	-15%	73	-1%
C=CCc1ccc(OCC(O)COCC)c(OC)c1 (configuration not stated)	28µM*	10%	0%	18	0%
CCc1ccccc1N(CC)C(=O)c1c(C)oc2ncnc(N3CCOCC3)c12	x	-6%[46 µM]	x	x	x
CC(C)CC(NC(N)=O)C(=O)Nc1ccc2c(c1)OCO2 (configuration not stated)	18µM*	u	x	x	x
O=C(c1ccccc1)c1c[nH]cc1-c1ccccc1	u	-6%	-19%	-100*	2%
O=C(O)c1ccc(C[n+]2c(-c3ccccc3)csc2Nc2ccccc2)cc1	-14%	-14%	16µM*	72	0%
CC(C)(C)C(=O)Oc1cc(N)n(S(=O)(=O)c2ccc(F)cc2)n1	7%	-12%	-10%	61	-3%
CC(=O)C1C(=O)CC(C)(O)C(C(C)=O)C1c1ccc(N(C)C)cc1 (configuration not stated)	3.2µM*	-4%	0%	u	-11%
O=C(Nc1ccccc1Cl)c1ccc(-n2cccn2)c([N+](=O)[O-])c1	8.9µM*	x	x	x	x
CCOc1ccc(C2CC(c3ccccc3C)n3nc(N)nc3N2)cc1 (configuration not stated)	u	-6%	-7%	-10	3%
O=C1CC(=O)N(CCNc2ncc(C(F)(F)F)cc2Cl)C(=O)N1	7%	-5%	-18%	49	-12%
O=C(c1ccncc1)N1CCC2(CC1)CCN(c1ccccn1)CC2	u	x	u	x	-3%
O=C(NCc1cccnc1)c1cc(Sc2ccccc2Cl)nc2ccccc12	7.9µM*	u	-7%	-24	-5%
O=C1C2C3CCC(C3)C2C(=O)N1Cc1ccco1 (configuration not stated)	12µM*	-1%	-1%	28	-1%
O=C(c1ccc(Br)s1)N1CCN(Cc2ccc3c(c2)OCO3)CC1	-8%	-22%	-1%	34	-16%
Cc1ccccc1C1C=C(c2ccc(Cl)cc2)Nc2nnnn21 (configuration not stated)	x	15%[46 µM]	x	x	x
CC(=O)c1ccc(NCCC(=O)c2ccccc2)cc1	6.3µM*	x	x	x	x
COc1ccc(OCCSc2nnc(Cc3cccc4ccccc34)n2N)cc1	u	u	22µM*	u	-2%
CN1CCN(c2ncc3nc(-c4ccc(F)cc4)c(=O)n(C4CC4)c3n2)CC1	u	1%	x	x	x
CCOC(=O)C(C)Oc1ccc2c(-c3cccc([N+](=O)[O-])c3)cc(=O)oc2c1 (configuration not stated)	u	-13%	35µM*	-18	-1%
Cc1cc(NC(=O)c2ccc([N+](=O)[O-])cc2Cl)ccc1NC(=O)c1ccco1	8%	-10%	-7%	-5	1%
COc1cc2c(cc1OC)CN(CC(=O)Nc1ccc(C)cc1)CC2	u	-4%	-15%	-89*	2%
COc1cc(OC)c(NS(=O)(=O)c2ccc3c(c2)CCCN3C(C)=O)cc1Cl	x	2%[46 µM]	x	x	x
Nc1ncnc2nn([C@H]3O[C@@H](CO)[C@@H](O)[C@H]3O)nc12	3%[13.5 µM]	x	-13%	x	-2%[11.4 µM]
C[C@]12CCC(=O)C=C1CCC1C3CC[C@](O)(C(=O)CO)[C@@]3(C)CC3OC312 (some centres not stated)	u	x	-8%	x	x
CCOc1ccc(C(=O)Nc2ccc(-c3nc4ccccc4[nH]3)cc2)cc1[N+](=O)[O-]	5%	-5%	-1%	-116*	0%
